Where “and” joins values, the source holds several entries; their conditions need not be identical. Identical values can stand only once. A number with no mark means an inactive call. Calls come from the whole dose curve; as a rule, active = well fitted activation curve with a large enough effect; inconclusive = small, poorly fitted or top-dose-only effect; inactive = no such curve, though single readings can be large or run the other way.

Sequence of Cytochrome P450 3A4 (Homo sapiens) (P08684 whole entry, looked up): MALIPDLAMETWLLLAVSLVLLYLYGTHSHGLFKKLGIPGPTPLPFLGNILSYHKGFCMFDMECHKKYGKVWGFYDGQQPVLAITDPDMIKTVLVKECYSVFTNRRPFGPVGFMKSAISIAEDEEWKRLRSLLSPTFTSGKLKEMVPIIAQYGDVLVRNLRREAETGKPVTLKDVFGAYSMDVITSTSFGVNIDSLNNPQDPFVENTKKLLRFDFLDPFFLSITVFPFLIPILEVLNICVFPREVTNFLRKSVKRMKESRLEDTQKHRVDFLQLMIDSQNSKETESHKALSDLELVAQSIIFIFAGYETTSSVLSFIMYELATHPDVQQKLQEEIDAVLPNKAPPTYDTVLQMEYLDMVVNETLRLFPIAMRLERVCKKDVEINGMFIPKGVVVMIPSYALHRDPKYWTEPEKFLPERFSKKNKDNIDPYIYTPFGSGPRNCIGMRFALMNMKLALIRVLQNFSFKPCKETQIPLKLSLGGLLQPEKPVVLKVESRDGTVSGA

The test has as its target Cytochrome P450 3A4 (Homo sapiens) (UniProt P08684). The test is described as follows: qHTS Assay for Activators of Cytochrome P450 3A4 (AID 885). Note: nearly all actives have a fitted effect of over 65% in size. As to conditions: recombinant CYP3A4, Luciferin-PPXE luminescence, 60 min; series mostly up to 57.1 µM; activity change, positive = activation: at the top concentration. The method in brief: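 Steps: enzyme/substrate mix dispensed; compound added, 10 min RT; NADPH regeneration solution added, 60 min RT; luciferin detection buffer stops reaction; 20 min later luminescence measured.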
On the technique in general: In qHTS, concentration-response curves come from the screen itself.
Turning to `CCC1=C(OC(=O)N(CC)CC)N2C(=O)OC(=NCCOC)[C@]2(C)[C@H]2C1=CC[C@H]1C(=O)NC(=O)[C@H]12`, the “activity change, positive = activation” value was -54.3%.

Regarding `CO/N=C1/c2cc(OC)ccc2O[C@@H](c2cccc(OC)c2)[C@H]1O`, the activity change, positive = activation was -52.8% [at 11.4 µM].

As to `C[C@@H](c1ccccc1)N1C(=O)[C@H]2[C@H]3[C@H](O)[C@H](O)C/C(=N/OCc4ccccc4)[C@H]3CC[C@@H]2C1=O`, the activity change, positive = activation was -40.9% [at 11.4 µM].

Consider `CO[C@@H]1COC(=O)C/C=C\[C@@H](C)COC(=O)[C@H](Cc2ccccc2)NC(=O)C/C=C\[C@H]1C`, for which the activity change, positive = activation was -39.1% [at 11.4 µM].

As to `COC(=O)C/C=C\[C@@H](C)[C@@H](/C=N\O[C@@H](C)CN1CCCc2nc(C)c(C)cc21)OC`, the activity change, positive = activation is -59.1% [at 11.4 µM].

As to `COC(=O)C/C=C\[C@@H](C)[C@@H](/C=N\O[C@@H]1O[C@H](COC(C)=O)[C@H](OC(C)=O)[C@H](OC(C)=O)[C@H]1OC(C)=O)OC`, the activity change, positive = activation was -32.3% [at 11.4 µM].

For `COC(=O)c1cccc(C23CC4(C2)[C@H](CN(Cc2cccnc2)[C@@H]4c2ccccc2)C3c2ccc(C(F)(F)F)cc2)c1` (stereo partly specified), the “activity change, positive = activation” value is -74.6%.

On to `O=C(N/N=C1/C[C@@H](O)[C@@H](O)[C@@H]2[C@H]3C(=O)N(c4ccc(F)cc4F)C(=O)[C@@H]3CC[C@@H]12)OCc1ccccc1`, for which the activity change, positive = activation was -45.4% [at 11.4 µM].

`CC(=O)OC[C@@H]1O[C@H](C/C=N\O[C@@H](C)CN2CCCCc3nc(C)c(C)cc32)C=C[C@@H]1OC(C)=O`: the activity change, positive = activation is -57.2% [at 11.4 µM].

Regarding `CO[C@H]1COC(=O)[C@H]2CCCN2C(=O)C/C=C\[C@@H](C)[C@H](OC)COC(=O)C/C=C\[C@@H]1C`, the activity change, positive = activation is -32.7% [at 11.4 µM].

For `CO[C@H]1COC(=O)C/C=C\[C@H](C)[C@H](OC)COC(=O)[C@@H](C)COC(=O)C/C=C\[C@@H]1C`, the activity change, positive = activation is -30.8% [at 11.4 µM] and -38.4% [at 11.4 µM].

Consider `Cc1ccc(S(=O)(=O)N[C@H]2COC(=O)[C@@H](C)COC(=O)[C@H](C)NC(=O)C/C=C\[C@H]2C)cc1`, for which the activity change, positive = activation is -40.2% [at 11.4 µM].

Take `Nc1cc(=O)[nH]c(=O)n1Cc1ccccc1`: the “activity change, positive = activation” value was -32.1%.

As for `COC(=O)c1ccc(CN2[C@H](C(=O)OC)C[C@@]3(O)[C@H](O)[C@H](O)[C@H](O)C[C@@H]23)cc1`, the “activity change, positive = activation” value is -38.6%.

As to `CN1C[C@@H]2C(c3ccc(Cl)nc3)C3(c4ccc(C#N)cc4)CC2(C3)[C@H]1c1ccccc1` (stereo partly specified), the “activity change, positive = activation” value is -44.9%.

For `COC(=O)[C@@H]1C[C@@H]2CC[C@@H](O)C[C@@H]2N1Cc1ccc(C)s1`, the “activity change, positive = activation” value was -55.4%.

`CO[C@@H]1COC(=O)[C@H](COCc2ccccc2)NC(=O)C/C=C\[C@@H](C)[C@H](OC)COC(=O)[C@@H](C)NC(=O)C/C=C\[C@H]1C`: the activity change, positive = activation was -36.6% [at 11.4 µM].

Consider `CC(C)=CCC/C(C)=C/CO/N=C1/C[C@@H](O)[C@@H](O)[C@@H]2[C@H]3C(=O)N(c4ccc(F)cc4F)C(=O)[C@@H]3CC[C@@H]12`, for which the activity change, positive = activation is -30.2% [at 11.4 µM].

With `N#Cc1ccc(C23CC4(C2)[C@H](CN(CC2CCCCC2)[C@@H]4c2ccccc2)C3c2ccc(C(F)(F)F)cc2)cc1` (stereo partly specified), the “activity change, positive = activation” value was -55.3%.

As to `FC(F)(F)c1ccc(CN2C[C@@H]3C(c4ccc(C(F)(F)F)cc4)C4(c5ccccc5)CC3(C4)[C@H]2c2ccccc2)cc1` (stereo partly specified), the “activity change, positive = activation” value is -40.3%.

`COC(=O)c1cccc(C23CC4(C2)[C@H](CN(CC2CCCCC2)[C@@H]4c2ccccc2)C3c2ccc(C(F)(F)F)cc2)c1` (stereo partly specified): the “activity change, positive = activation” value was -57.7%.

For `CO[C@H]1COC(=O)[C@H]2CCCN2C(=O)C/C=C\[C@@H](C)[C@H](OC)COC(=O)[C@@H](OCc2ccccc2)/C=C\[C@@H]1C`, the activity change, positive = activation was -30.9% [at 11.4 µM].

Turning to `CCc1cc2c(nc1CC)CCN(CC/C(C)=N/OC[C@@H](C)[C@H](OCc1ccccc1)C(C)C)C2`, the activity change, positive = activation was -34.8% [at 11.4 µM].

As for `COC(=O)c1ccc(C23CC4(C2)[C@H](CN(C)[C@@H]4c2ccccc2)C3c2ccc(Cl)nc2)cc1` (stereo partly specified), the “activity change, positive = activation” value was -50%.

As for `O=C1[C@H]2[C@H]3[C@H](O)[C@H](O)C/C(=N/OC[C@@H](O)COCc4ccco4)[C@@H]3CC[C@@H]2C(=O)N1C1CCCCC1`, the activity change, positive = activation is -51.1% [at 11.4 µM].

Take `CO[C@H]1COC(=O)[C@H](C)COC(=O)C/C=C\[C@@H](C)[C@H](OC)COC(=O)C/C=C\[C@@H]1C`: the activity change, positive = activation was -51.9% [at 11.4 µM].

These data come from PubChem BioAssay (NCATS).
